Measurements taken from PubChem BioAssay (EPA / NIEHS).
Inconclusive results are not listed. Active and inactive are the calls of the source. How the source made its calls, unless noted: active means hit-call score of the fitted dose curve at least 0.9, where 1 is the maximum; inconclusive means response in the unintended direction; inactive means score below 0.9.

What was measured:
[1] = read-out: Broad substrate specificity ATP-binding cassette transporter ABCG2 (Homo sapiens) (UniProt Q9UNQ0); assay: CLD_ABCG2_24hr: CellzDirect (CLD) Gene Expression Assay for ABC Transporter (ABCG2) at 24 hours (AID 2283685)
Outline: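 Primary human hepatocytes were dosed daily with ToxCast chemicals at multiple concentrations (vehicle 0.2% DMSO). ABCG2 mRNA was measured at 24 h by qNPA chemiluminescence; induction was scored as gain of signal versus DMSO.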

[2] = read-out: Cytochrome P450 2B6 (Homo sapiens) (UniProt P20813); assay: CLD_CYP2B6_24hr: CellzDirect (CLD) Gene Expression Assay for xenobiotic metabolism (CYP2B6) at 24 hours (AID 2283686)
Outline: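 Primary human hepatocytes dosed daily for two days with fresh solutions, harvested at 24 hours; mRNA induction quantified by qNPA chemiluminescence, gain of signal vs 0.2% DMSO vehicle. Cytotoxicity annotated from phase-contrast morphology.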

[3] = read-out: Cytochrome P450 2C19 (Homo sapiens) (UniProt P33261); assay: CLD_CYP2C19_24hr: CellzDirect (CLD) Gene Expression Assay for xenobiotic metabolism (CYP2C19) at 24 hours (AID 2283687);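 further: activity means mRNA induction above DMSO vehicle baseline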
Outline: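 Primary human hepatocytes (two donor preparations) dosed daily with fresh test chemical in 0.2% DMSO vehicle; CYP2C19 mRNA induction measured at 24 h by quantitative nuclease protection assay with chemiluminescence, fitted for gain of signal versus DMSO.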

[4] = read-out: Cytochrome P450 3A4 (Homo sapiens) (UniProt P08684); assay: CLD_CYP3A4_24hr: CellzDirect (CLD) Gene Expression Assay for xenobiotic metabolism (CYP3A4) at 24 hours (AID 2283689)
Outline: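 Primary human hepatocytes from two donors dosed daily with fresh compound for two days, 0.2% DMSO vehicle. CYP3A4 mRNA at 24 hr by qNPA chemiluminescence; gain-of-signal fit versus DMSO, cytotoxicity flagged by morphology.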

[5] = read-out: organic anion transporter (SLCO1B1), SLCO1B1 (gene 10599); assay: CLD_SLCO1B1_24hr: CellzDirect (CLD) Gene Expression Assay for organic anion transporter (SLCO1B1) at 24 hours (AID 2283690)
Outline: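 Primary human hepatocytes (two donor preparations) dosed daily for two days with chemicals at multiple concentrations, 0.2% DMSO vehicle. SLCO1B1 mRNA at 24 h measured by qNPA chemiluminescence; induction fitted relative to DMSO.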

[6] = read-out: HMG-CoA synthase (HMGCS2), HMGCS2 (gene 3158); assay: CLD_HMGCS2_24hr: CellzDirect (CLD) Gene Expression Assay for HMG-CoA synthase (HMGCS2) at 24 hours (AID 2283691)
Outline: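 Primary human hepatocytes from two donor preparations, dosed daily with fresh solutions; vehicle 0.2% DMSO, 24 h harvest. HMGCS2 mRNA quantified by qNPA with S1 nuclease digestion and chemiluminescence; gain fitted versus DMSO, cytotoxicity annotated by morphology.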

[7] = read-out: Glyceraldehyde-3-phosphate dehydrogenase (Homo sapiens) (UniProt P04406); assay: CLD_GAPDH_24hr: CellzDirect (CLD) Gene Expression Assay for Baseline Control (Glyceraldehyde 3-phosphate dehydrogenase) at 24 hours (AID 2283692)
Outline: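 Primary human hepatocytes (two donor preparations) dosed daily for two days, 0.2% DMSO vehicle; GAPDH mRNA measured at 24 h by qNPA chemiluminescence as a background control, gain-of-signal fitted against DMSO.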

[8] = read-out: alkyl and aryl transferase (GSTA2), GSTA2 (gene 2939); assay: CLD_GSTA2_24hr: CellzDirect (CLD) Gene Expression Assay for alkyl and aryl transferase (GSTA2) at 24 hours (AID 2283693)
Outline: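 Primary human hepatocytes (two donor preparations) dosed daily for two days with chemicals at multiple concentrations (vehicle 0.2% DMSO); GSTA2 mRNA at 24 h measured by qNPA chemiluminescence, gain-of-signal versus DMSO.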

[9] = read-out: ABC Transporter (ABCB1), ABCB1 (gene 5243); assay: CLD_ABCB1_48hr: CellzDirect (CLD) Gene Expression Assay for ABC Transporter (ABCB1) at 48 hours (AID 2283695)
Outline: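 Primary human hepatocytes from two donor preparations dosed daily on two consecutive days with 0.2% DMSO vehicle. Harvest at 48 h. ABCB1 mRNA quantified by qNPA with chemiluminescence and fitted for gain of signal versus DMSO.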

[10] = read-out: glucuronosyltransferase (UGT1A1), UGT1A1 (gene 54658); assay: CLD_UGT1A1_24hr: CellzDirect (CLD) Gene Expression Assay for glucuronosyltransferase (UGT1A1) at 24 hours (AID 2283696)
Outline: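 Primary human hepatocytes from two donor preparations were dosed (0.2% DMSO vehicle) and harvested at 24 h; UGT1A1 mRNA induction was quantified by chemiluminescent qNPA, fitted as gain relative to DMSO.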

[11] = read-out: ABC Transporter (ABCB11), ABCB11 (gene 8647); assay: CLD_ABCB11_48hr: CellzDirect (CLD) Gene Expression Assay for ABC Transporter (ABCB11) at 48 hours (AID 2283697)
Outline: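 Primary human hepatocytes from two donor preparations dosed daily for two days at multiple concentrations; 0.2% DMSO vehicle. ABCB11 mRNA at 48 h by quantitative nuclease protection assay, chemiluminescence; fitted for induction versus DMSO.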

[12] = read-out: Cytochrome P450 3A4 (Homo sapiens) (UniProt P08684); assay: CLD_CYP3A4_48hr: CellzDirect (CLD) Gene Expression Assay for xenobiotic metabolism (CYP3A4) at 48 hours (AID 2283698)
Outline: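 Primary human hepatocytes from two donor preparations dosed daily for two days with multiple chemical concentrations, 0.2% DMSO vehicle. CYP3A4 mRNA at 48 h by quantitative nuclease protection assay, chemiluminescence, positive fit versus DMSO; cytotoxicity flagged morphologically.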

[13] = read-out: Cytochrome P450 2B6 (Homo sapiens) (UniProt P20813); assay: CLD_CYP2B6_48hr: CellzDirect (CLD) Gene Expression Assay for xenobiotic metabolism (CYP2B6) at 48 hours (AID 2283699);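 further: actives raise transcript level above DMSO so potency reflects induction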
Outline: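 Primary human hepatocytes dosed daily for two days over multiple concentrations, 0.2% DMSO vehicle; CYP2B6 mRNA quantified at 48 h by qNPA chemiluminescence. Induction fitted as gain of signal versus DMSO; cytotoxicity annotated by morphology.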

[14] = read-out: Cytochrome P450 2C19 (Homo sapiens) (UniProt P33261); assay: CLD_CYP2C19_48hr: CellzDirect (CLD) Gene Expression Assay for xenobiotic metabolism (CYP2C19) at 48 hours (AID 2283700);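 further: fitted upward so actives raise CYP2C19 mRNA above the 0.2% DMSO vehicle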
Outline: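 Primary human hepatocytes (two donor preparations) dosed daily for two days, harvested at 48 h; CYP2C19 mRNA induction measured by qNPA chemiluminescence. Gain-of-signal fitted relative to 0.2% DMSO vehicle as baseline.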

[15] = read-out: Cytochrome P450 2C9 (Homo sapiens) (UniProt P11712); assay: CLD_CYP2C9_48hr: CellzDirect (CLD) Gene Expression Assay for xenobiotic metabolism (CYP2C9) at 48 hours (AID 2283701; active means hit-call score of the fitted dose curve at least 0.9, where 1 is the maximum; inactive means score below 0.9)
Outline: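 Primary human hepatocytes (two donor preparations) dosed daily for two days with test chemicals, 0.2% DMSO vehicle; harvested at 48 h. mRNA induction quantified by qNPA chemiluminescence, fitted for gain of signal against DMSO baseline; cytotoxicity annotated from phase-contrast morphology.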

[16] = read-out: xenobiotic metabolism (CYP1A2), CYP1A2 (gene 1544); assay: CLD_CYP1A2_48hr: CellzDirect (CLD) Gene Expression Assay for xenobiotic metabolism (CYP1A2) at 48 hours (AID 2283703)
Outline: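 Primary human hepatocytes from two donor preparations were dosed daily for two days at multiple concentrations in 0.2% DMSO vehicle. CYP1A2 mRNA was measured at 48 hours by chemiluminescent quantitative nuclease protection assay, with gain of signal fitted versus DMSO and cytotoxicity annotated from morphology.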

[17] = read-out: sulfotransferase (SULT2A), SULT2A1 (gene 6822); assay: CLD_SULT2A_24hr: CellzDirect (CLD) Gene Expression Assay for sulfotransferase (SULT2A) at 24 hours (AID 2283694)
Outline: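 Primary human hepatocytes from two donor preparations were dosed daily with fresh solutions, vehicle 0.2% DMSO. At 24 h, lysates went to quantitative nuclease protection (qNPA) with S1 digestion and chemiluminescent readout. Cytotoxicity was annotated from phase-contrast morphology.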

[18] = CLD_ACTIN_48hr: CellzDirect (CLD) Gene Expression Assay for Baseline Control (Actin) at 48 hours (AID 2283702)
Outline: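 Primary human hepatocytes (two donor preparations) dosed daily for two days with ToxCast chemicals at multiple concentrations versus 0.2% DMSO vehicle; harvested at 48 h. Actin mRNA measured as a background control by quantitative nuclease protection assay with chemiluminescence.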

[19] = read-out: Cytochrome P450 2C9 (Homo sapiens) (UniProt P11712); assay: CLD_CYP2C9_24hr: CellzDirect (CLD) Gene Expression Assay for xenobiotic metabolism (CYP2C9) at 24 hours (AID 2283688)
Outline: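 Primary human hepatocytes from two donor preparations, dosed daily for two days at multiple concentrations; vehicle 0.2% DMSO. CYP2C9 mRNA induction at 24 h measured by qNPA chemiluminescence relative to DMSO; cytotoxicity annotated from morphology.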

[20] = read-out: Broad substrate specificity ATP-binding cassette transporter ABCG2 (Homo sapiens) (UniProt Q9UNQ0); assay: CLD_ABCG2_48hr: CellzDirect (CLD) Gene Expression Assay for ABC Transporter (ABCG2) at 48 hours (AID 2283704)
Outline: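 Primary human hepatocytes from two donors, dosed daily for 2 days, 0.2% DMSO vehicle, several concentrations. ABCG2 mRNA at 48 h by qNPA chemiluminescence, gain fitted versus DMSO; cytotoxicity flagged by morphology.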

Measured: AC50

Sequence of Broad substrate specificity ATP-binding cassette transporter ABCG2 (Homo sapiens) (Q9UNQ0 whole entry, looked up): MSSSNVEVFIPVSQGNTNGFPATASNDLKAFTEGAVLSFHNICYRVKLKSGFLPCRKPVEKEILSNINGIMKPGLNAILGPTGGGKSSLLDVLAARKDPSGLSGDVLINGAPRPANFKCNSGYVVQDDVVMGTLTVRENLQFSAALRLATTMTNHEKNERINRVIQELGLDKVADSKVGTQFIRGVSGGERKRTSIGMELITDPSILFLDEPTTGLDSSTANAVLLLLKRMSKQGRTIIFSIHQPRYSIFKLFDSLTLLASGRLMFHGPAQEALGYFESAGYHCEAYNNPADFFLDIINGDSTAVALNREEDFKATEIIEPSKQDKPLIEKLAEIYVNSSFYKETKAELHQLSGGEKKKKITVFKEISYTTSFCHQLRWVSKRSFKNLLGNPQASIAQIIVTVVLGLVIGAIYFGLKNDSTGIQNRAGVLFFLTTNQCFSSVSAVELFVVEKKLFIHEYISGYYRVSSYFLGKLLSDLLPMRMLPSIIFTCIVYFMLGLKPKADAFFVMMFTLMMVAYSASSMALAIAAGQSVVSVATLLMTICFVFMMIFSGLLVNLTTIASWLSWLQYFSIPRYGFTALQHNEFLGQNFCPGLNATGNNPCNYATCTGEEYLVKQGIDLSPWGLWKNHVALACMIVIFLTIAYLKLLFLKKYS
Sequence of Cytochrome P450 2C19 (Homo sapiens) (P33261 whole entry, looked up): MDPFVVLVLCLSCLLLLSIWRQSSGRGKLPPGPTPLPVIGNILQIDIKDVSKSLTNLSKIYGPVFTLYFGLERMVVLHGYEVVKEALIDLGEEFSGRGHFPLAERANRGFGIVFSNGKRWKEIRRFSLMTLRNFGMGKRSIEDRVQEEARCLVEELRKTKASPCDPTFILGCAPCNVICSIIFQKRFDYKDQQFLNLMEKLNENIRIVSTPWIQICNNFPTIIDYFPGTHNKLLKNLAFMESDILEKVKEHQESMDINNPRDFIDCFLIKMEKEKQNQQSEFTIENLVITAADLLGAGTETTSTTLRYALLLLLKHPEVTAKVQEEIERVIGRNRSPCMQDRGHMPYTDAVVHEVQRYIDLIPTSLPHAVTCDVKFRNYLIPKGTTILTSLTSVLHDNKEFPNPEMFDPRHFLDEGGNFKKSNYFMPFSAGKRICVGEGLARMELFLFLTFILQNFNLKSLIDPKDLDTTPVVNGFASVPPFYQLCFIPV
Sequence of Cytochrome P450 3A4 (Homo sapiens) (P08684 whole entry, looked up): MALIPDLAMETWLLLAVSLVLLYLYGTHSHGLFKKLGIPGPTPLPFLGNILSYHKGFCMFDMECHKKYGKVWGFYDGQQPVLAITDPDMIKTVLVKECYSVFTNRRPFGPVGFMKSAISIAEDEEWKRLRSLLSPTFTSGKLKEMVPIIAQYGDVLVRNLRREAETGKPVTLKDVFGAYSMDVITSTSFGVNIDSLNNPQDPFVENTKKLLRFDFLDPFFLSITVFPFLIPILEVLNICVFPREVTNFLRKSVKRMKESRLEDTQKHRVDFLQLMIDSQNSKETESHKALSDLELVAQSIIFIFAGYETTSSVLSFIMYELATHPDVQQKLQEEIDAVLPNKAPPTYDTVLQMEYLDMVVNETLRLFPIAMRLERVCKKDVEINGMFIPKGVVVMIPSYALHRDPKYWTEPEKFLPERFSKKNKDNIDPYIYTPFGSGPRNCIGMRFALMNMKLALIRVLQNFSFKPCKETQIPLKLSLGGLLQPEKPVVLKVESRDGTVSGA
Sequence of Glyceraldehyde-3-phosphate dehydrogenase (Homo sapiens) (P04406 whole entry, looked up): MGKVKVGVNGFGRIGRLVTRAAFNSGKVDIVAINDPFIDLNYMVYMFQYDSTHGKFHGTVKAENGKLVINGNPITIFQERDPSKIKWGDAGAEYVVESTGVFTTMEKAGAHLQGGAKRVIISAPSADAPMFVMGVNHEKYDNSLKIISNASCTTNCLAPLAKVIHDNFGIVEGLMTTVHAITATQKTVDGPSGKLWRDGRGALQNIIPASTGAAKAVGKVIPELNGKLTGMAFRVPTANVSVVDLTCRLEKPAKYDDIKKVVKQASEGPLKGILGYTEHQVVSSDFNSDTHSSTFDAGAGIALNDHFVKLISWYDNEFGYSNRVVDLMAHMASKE

CCSC(=O)N(CC)C1CCCCC1
inactive: [1] | [3] | [5] | [6] | [7] | [8] | [9] | [10] | [11] | [14] | [15] | [16]
active: [2] 6.17 µM | [4] 0.000663 µM | [12] 0.000988 µM | [13] 0.000515 µM

CN(C)c1nc(=O)n(C2CCCCC2)c(=O)n1C
inactive: [2] | [3] | [5] | [7] | [17] | [10] | [11] | [12] | [18] | [16]
active: [4] 3.97 µM

CCNc1nc(NC(C)C)nc(SC)n1
inactive: [19] | [7] | [8] | [17] | [9] | [10] | [18] | [16] | [20]
active: [2] 0.92 µM | [4] 4.22 µM | [12] 5.88 µM | [13] 1.9 µM

Cc1ccccc1CO[C@@H]1C[C@@]2(C(C)C)CC[C@]1(C)O2
active: [2] 3.91 µM | [4] 20 µM | [10] 5.18 µM | [12] 10.4 µM | [13] 4.16 µM | [16] 11.5 µM
inactive: [3] | [19] | [5] | [17] | [9] | [14] | [20]

CCC(C)(CC)c1cc(NC(=O)c2c(OC)cccc2OC)on1
inactive: [19] | [5] | [17] | [9] | [10] | [15] | [20]
active: [2] 0.259 µM | [4] 0.0271 µM | [12] 0.126 µM | [13] 0.26 µM | [16] 4.25 µM
